# Tests used:
# Assay in all cases: DAPPL (digital affinity profiling via proximity ligation, sequencing); 10 mM Tris-HCl pH 7.5, 50 mM NaCl, 1 mM DTT, 4% glycerol, room temperature, 30 min; GST-TFs on glutathione beads, 16-mer random dsDNA library, 0.1% formaldehyde crosslink after washing; high values mean tight binding
# [1] = target: T1, FLI1 (Homo sapiens, UniProt Q01543 1-452); details: protein: recombinant; tags: N-terminal GST; dsDNA, one strand shown
# T1 sequence: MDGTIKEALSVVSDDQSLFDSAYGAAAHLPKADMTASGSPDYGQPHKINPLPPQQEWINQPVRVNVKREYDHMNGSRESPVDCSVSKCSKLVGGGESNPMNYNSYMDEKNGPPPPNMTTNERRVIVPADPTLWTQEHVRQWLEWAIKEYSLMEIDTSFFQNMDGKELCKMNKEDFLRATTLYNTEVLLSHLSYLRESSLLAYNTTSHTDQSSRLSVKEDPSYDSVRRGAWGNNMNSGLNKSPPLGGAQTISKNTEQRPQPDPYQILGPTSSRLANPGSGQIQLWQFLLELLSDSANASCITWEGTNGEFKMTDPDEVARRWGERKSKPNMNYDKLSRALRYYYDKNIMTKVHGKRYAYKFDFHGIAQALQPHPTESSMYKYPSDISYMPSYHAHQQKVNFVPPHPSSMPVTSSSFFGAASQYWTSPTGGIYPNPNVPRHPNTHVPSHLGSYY
# Summary of the method: (§1)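 Binding signal is defined as a hexamer's read frequency for one factor over its frequency for the tag-only sample. To obtain reads, GST-fused human transcription factors were expressed in yeast, captured on glutathione beads, barcoded with DNA and pooled with that sample. Pools met 200 nmole of a 16-mer random double-stranded DNA library in Tris/NaCl/DTT/glycerol buffer for 30 min at room temperature before washing, 0.1% formaldehyde crosslinking, proximity ligation (BsaI/T4 ligase, 1 h, 37 °C), PCR and Illumina NextSeq500 sequencing.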
# [2] = target: T2, ELK1 (Homo sapiens, UniProt P19419 1-428); details: protein: recombinant; tags: N-terminal GST; dsDNA, one strand shown
# T2 sequence: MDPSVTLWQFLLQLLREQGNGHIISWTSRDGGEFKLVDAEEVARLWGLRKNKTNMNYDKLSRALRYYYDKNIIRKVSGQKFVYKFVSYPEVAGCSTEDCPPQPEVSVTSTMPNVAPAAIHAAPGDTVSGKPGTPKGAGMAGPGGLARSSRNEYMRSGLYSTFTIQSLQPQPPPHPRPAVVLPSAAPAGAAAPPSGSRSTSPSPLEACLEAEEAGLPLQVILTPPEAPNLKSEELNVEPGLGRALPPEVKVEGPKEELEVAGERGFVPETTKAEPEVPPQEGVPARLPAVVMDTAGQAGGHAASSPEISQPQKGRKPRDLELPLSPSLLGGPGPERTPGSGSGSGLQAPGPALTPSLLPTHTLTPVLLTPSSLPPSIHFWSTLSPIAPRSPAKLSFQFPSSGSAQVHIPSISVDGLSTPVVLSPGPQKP
# Summary of the method: as §1
# [3] = target: T3, GABPA (Homo sapiens, UniProt Q06546 1-454); details: protein: recombinant; tags: N-terminal GST; dsDNA, one strand shown
# T3 sequence: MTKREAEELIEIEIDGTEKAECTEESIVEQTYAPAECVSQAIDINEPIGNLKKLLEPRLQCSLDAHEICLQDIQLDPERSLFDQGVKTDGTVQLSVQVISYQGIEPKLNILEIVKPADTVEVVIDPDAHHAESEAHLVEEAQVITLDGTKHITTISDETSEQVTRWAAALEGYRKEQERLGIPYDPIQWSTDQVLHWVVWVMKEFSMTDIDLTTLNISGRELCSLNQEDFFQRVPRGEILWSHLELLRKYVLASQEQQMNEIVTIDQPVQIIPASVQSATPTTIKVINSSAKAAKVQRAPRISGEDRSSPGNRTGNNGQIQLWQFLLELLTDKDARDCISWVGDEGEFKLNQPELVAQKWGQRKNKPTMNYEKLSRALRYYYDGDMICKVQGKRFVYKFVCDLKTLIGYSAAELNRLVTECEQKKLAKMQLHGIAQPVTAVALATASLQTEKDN
# Summary of the method: as §1
# [4] = target: T4, ERG (Homo sapiens, UniProt P11308 1-479); details: protein: recombinant; tags: N-terminal GST; dsDNA, one strand shown
# T4 sequence: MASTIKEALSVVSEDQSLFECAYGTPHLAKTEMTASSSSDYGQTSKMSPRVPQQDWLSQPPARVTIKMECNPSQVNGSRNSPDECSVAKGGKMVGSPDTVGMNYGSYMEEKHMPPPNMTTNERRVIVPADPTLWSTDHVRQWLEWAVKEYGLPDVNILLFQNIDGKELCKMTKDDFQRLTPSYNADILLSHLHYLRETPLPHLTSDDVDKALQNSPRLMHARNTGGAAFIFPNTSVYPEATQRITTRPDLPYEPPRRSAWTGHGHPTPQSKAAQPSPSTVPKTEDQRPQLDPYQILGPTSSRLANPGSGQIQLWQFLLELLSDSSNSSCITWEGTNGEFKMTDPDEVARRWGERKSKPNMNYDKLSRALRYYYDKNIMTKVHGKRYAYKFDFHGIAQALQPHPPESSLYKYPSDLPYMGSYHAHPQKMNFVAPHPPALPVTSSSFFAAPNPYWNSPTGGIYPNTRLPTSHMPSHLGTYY
# Summary of the method: as §1
# [5] = target: ELF1 (Homo sapiens, UniProt P32519 1-619); details: protein: recombinant; tags: N-terminal GST; dsDNA, one strand shown
# Summary of the method: as §1
# [6] = target: T5, EHF (Homo sapiens, UniProt Q9NZC4 1-300); details: protein: recombinant; tags: N-terminal GST; dsDNA, one strand shown
# T5 sequence: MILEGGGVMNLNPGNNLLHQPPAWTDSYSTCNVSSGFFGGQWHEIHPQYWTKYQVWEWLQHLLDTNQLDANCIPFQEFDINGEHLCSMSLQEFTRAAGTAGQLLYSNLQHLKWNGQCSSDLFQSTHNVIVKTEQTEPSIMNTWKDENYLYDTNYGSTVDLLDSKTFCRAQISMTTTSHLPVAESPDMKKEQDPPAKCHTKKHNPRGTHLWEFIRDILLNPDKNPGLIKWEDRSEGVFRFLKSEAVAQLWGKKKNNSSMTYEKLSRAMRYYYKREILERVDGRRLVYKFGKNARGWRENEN
# Summary of the method: as §1
# [7] = target: SPI1 (Homo sapiens, UniProt P17947 1-270); details: protein: recombinant; tags: N-terminal GST; dsDNA, one strand shown
# Summary of the method: as §1
# [8] = target: SPIB (Homo sapiens, UniProt Q01892 1-262); details: protein: recombinant; tags: N-terminal GST; dsDNA, one strand shown
# Summary of the method: as §1
# [9] = target: T6, ELK3 (Homo sapiens, UniProt P41970 1-407); details: protein: recombinant; tags: N-terminal GST; dsDNA, one strand shown
# T6 sequence: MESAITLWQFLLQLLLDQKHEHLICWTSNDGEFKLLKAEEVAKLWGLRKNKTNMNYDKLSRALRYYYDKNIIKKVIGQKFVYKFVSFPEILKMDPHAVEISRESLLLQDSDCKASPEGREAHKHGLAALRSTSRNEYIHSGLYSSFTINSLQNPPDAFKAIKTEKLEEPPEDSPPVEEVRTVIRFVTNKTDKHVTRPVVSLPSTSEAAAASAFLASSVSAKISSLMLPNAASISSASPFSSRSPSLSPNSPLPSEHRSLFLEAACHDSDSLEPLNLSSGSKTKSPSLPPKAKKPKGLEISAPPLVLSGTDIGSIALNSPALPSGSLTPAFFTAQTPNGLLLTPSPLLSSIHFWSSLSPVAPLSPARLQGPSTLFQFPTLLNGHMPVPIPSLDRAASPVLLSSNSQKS
# Summary of the method: as §1
# [10] = target: T7, FEV (Homo sapiens, UniProt Q99581 1-238); details: protein: recombinant; tags: N-terminal GST; dsDNA, one strand shown
# T7 sequence: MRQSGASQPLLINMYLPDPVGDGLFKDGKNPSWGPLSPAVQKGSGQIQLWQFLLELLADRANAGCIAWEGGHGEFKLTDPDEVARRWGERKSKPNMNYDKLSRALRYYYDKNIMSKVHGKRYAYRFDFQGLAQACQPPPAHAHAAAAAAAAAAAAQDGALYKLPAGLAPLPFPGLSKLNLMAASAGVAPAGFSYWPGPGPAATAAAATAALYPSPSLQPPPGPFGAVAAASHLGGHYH
# Summary of the method: as §1
# [11] = target: ETV5 (Homo sapiens, UniProt P41161 1-510); details: protein: recombinant; tags: N-terminal GST; dsDNA, one strand shown
# Summary of the method: as §1
# [12] = target: HSF1 (Homo sapiens, UniProt Q00613 1-529); details: protein: recombinant; tags: N-terminal GST; chain copies: 3; dsDNA, one strand shown
# Summary of the method: as §1
# [13] = target: T8, SPIC (Homo sapiens, UniProt Q8N5J4 1-248); details: protein: recombinant; tags: N-terminal GST; dsDNA, one strand shown
# T8 sequence: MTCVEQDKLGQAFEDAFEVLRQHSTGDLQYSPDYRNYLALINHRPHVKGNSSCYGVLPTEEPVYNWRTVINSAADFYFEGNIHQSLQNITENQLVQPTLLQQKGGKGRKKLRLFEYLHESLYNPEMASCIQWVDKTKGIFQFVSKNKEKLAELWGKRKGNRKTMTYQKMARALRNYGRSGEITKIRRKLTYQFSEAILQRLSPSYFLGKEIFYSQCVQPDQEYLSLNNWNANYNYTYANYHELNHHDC
# Summary of the method: as §1
# [14] = target: ELF4 (Homo sapiens, UniProt Q99607 1-663); details: protein: recombinant; tags: N-terminal GST; dsDNA, one strand shown
# Summary of the method: as §1
# [15] = target: T9, ELK4 (Homo sapiens, UniProt P28324-2 1-405); details: protein: recombinant; tags: N-terminal GST; dsDNA, one strand shown
# T9 sequence: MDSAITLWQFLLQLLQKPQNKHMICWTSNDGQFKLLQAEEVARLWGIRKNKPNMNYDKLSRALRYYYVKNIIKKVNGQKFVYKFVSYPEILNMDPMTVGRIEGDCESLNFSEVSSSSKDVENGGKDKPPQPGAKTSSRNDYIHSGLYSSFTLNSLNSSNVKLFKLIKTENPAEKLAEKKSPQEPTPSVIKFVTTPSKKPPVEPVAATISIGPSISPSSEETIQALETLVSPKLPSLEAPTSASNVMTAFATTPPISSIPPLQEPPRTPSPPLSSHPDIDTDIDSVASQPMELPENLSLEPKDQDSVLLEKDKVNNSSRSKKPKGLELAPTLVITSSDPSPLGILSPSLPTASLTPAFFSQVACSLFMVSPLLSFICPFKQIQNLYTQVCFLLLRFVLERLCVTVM
# Summary of the method: as §1
# [16] = target: T10, ETV2 (Homo sapiens, UniProt O00321 1-342); details: protein: recombinant; tags: N-terminal GST; dsDNA, one strand shown
# T10 sequence: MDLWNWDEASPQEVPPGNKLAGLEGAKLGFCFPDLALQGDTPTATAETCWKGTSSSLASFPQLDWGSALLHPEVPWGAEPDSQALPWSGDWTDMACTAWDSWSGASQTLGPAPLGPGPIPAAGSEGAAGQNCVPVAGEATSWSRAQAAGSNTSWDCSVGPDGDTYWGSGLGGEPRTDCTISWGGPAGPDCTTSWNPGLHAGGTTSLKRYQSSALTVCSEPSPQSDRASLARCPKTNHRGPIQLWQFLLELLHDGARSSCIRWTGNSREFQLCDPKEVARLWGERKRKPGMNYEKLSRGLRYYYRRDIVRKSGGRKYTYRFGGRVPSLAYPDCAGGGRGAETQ
# Summary of the method: as §1
# [17] = target: T11, ELF3 (Homo sapiens, UniProt P78545 1-371); details: protein: recombinant; tags: N-terminal GST; dsDNA, one strand shown
# T11 sequence: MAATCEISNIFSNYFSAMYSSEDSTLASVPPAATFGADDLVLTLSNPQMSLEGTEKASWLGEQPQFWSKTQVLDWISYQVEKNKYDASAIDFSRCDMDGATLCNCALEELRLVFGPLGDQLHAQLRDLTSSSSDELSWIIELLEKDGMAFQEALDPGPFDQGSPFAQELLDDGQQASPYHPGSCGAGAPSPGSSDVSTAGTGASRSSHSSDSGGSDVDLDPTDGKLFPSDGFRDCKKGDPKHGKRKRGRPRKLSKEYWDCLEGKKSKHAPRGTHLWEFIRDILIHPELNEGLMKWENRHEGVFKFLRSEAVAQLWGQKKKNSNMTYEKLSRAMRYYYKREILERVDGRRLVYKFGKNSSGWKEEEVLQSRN
# Summary of the method: as §1
# [18] = target: CRX (Homo sapiens, UniProt O43186 1-299); details: protein: recombinant; tags: N-terminal GST; dsDNA, one strand shown
# Summary of the method: as §1
# [19] = target: ETV1 (Homo sapiens, UniProt P50549 1-477); details: protein: recombinant; tags: N-terminal GST; dsDNA, one strand shown
# Summary of the method: as §1
# ELF4, sequence (Q99607 whole entry): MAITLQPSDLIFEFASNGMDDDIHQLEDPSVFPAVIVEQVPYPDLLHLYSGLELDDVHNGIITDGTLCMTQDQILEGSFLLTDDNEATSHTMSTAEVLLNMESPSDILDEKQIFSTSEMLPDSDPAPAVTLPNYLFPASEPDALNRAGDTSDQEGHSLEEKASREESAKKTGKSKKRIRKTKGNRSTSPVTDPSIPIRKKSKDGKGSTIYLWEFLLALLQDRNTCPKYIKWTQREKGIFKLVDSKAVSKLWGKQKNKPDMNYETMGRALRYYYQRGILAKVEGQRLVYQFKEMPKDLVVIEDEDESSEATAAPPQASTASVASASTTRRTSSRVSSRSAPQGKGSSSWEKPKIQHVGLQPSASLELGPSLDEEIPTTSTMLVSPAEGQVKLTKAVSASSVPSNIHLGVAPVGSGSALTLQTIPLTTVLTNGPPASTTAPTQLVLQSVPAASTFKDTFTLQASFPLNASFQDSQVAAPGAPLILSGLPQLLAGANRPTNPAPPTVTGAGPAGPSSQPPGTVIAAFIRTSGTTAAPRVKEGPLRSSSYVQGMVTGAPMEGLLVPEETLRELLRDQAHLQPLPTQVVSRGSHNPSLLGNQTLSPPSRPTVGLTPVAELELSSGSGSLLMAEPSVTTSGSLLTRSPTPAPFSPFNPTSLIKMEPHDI
# ETV1, sequence (P50549 whole entry): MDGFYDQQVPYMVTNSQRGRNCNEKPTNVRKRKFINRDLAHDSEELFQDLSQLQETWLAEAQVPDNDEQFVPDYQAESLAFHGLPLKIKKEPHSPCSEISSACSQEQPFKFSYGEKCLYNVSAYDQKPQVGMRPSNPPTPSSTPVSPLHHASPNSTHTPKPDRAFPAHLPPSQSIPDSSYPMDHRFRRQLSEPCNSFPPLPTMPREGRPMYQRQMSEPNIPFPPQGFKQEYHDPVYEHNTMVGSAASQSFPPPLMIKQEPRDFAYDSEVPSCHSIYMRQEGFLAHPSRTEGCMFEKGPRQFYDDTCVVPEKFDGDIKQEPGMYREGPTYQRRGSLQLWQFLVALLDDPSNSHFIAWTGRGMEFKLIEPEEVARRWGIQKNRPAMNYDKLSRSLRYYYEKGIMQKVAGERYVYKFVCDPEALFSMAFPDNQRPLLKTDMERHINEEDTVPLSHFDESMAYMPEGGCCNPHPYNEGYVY
# ETV5, sequence (P41161 whole entry): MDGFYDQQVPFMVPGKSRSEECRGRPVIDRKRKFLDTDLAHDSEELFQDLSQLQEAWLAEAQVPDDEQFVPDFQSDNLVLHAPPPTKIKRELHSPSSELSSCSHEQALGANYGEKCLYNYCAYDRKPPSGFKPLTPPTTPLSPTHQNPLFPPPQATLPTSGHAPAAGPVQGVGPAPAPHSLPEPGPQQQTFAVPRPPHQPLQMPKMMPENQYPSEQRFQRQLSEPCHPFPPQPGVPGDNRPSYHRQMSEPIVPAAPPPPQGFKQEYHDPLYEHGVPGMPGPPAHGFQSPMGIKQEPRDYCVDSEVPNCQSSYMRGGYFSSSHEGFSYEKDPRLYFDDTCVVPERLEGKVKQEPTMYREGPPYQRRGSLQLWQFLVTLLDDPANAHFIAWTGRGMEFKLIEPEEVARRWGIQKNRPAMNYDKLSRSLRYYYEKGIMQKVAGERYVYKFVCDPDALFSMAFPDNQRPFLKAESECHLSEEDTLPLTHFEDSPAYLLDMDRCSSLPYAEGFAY
# ELF1, sequence (P32519 whole entry): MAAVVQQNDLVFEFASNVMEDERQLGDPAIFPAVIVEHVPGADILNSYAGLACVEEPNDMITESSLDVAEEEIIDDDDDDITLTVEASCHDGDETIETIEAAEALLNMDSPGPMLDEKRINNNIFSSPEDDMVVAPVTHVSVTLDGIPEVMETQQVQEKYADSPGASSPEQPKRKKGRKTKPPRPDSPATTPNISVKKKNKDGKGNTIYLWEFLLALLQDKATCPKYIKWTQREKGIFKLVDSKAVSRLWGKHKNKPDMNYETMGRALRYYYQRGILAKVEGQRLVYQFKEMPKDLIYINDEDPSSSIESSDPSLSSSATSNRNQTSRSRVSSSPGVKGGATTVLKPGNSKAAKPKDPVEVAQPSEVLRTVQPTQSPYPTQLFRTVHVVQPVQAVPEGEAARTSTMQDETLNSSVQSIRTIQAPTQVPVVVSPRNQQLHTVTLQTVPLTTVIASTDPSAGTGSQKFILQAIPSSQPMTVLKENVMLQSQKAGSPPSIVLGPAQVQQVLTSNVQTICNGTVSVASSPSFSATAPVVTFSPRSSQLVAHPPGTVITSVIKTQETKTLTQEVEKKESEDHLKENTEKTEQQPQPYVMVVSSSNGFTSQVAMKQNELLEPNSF
# SPIB, sequence (Q01892 whole entry): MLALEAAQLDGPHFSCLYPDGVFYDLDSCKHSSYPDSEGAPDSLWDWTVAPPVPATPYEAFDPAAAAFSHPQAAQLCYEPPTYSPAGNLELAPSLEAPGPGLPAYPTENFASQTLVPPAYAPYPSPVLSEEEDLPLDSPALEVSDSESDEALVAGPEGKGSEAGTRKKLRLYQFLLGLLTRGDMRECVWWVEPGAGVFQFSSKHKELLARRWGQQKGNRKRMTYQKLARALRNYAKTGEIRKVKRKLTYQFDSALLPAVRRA
# CRX, sequence (O43186 whole entry): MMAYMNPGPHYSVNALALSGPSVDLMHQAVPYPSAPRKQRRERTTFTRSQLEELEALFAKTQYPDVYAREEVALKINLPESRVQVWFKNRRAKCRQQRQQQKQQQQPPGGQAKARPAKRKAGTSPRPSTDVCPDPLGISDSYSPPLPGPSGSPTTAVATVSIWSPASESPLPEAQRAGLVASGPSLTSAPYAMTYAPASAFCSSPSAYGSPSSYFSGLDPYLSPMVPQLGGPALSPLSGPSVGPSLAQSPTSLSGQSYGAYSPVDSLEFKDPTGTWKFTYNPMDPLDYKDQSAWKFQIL
# HSF1, sequence (Q00613 whole entry): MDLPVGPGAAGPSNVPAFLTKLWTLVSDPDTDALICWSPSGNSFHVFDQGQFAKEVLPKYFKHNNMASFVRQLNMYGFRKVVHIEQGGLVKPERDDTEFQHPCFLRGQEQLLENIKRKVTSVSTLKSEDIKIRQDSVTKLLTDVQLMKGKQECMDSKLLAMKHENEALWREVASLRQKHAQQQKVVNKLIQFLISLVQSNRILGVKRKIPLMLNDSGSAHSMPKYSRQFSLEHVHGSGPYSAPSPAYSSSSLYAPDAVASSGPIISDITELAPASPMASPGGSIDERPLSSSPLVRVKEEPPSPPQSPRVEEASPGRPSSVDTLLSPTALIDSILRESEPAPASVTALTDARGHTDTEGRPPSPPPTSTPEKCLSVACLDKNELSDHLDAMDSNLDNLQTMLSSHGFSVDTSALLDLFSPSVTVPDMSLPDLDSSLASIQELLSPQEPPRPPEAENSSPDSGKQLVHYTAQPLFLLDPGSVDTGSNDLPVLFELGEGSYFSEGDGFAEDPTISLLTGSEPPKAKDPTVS
sequence,measurement,setting,value
TATTGA,binding signal,[1],"1.1 fold enrichment (6-mer frequency, TF over GST control)"
same,binding signal,[2],"1.16 fold enrichment (6-mer frequency, TF over GST control)"
same,binding signal,[3],"1.09 fold enrichment (6-mer frequency, TF over GST control)"
same,binding signal,[4],"1.13 fold enrichment (6-mer frequency, TF over GST control)"
same,binding signal,[5],"1.18 fold enrichment (6-mer frequency, TF over GST control)"
same,binding signal,[6],"1.15 fold enrichment (6-mer frequency, TF over GST control)"
same,binding signal,[7],"1.05 fold enrichment (6-mer frequency, TF over GST control)"
same,binding signal,[8],"1.11 fold enrichment (6-mer frequency, TF over GST control)"
same,binding signal,[9],"1.01 fold enrichment (6-mer frequency, TF over GST control)"
same,binding signal,[10],"1.1 fold enrichment (6-mer frequency, TF over GST control)"
same,binding signal,[11],"1.1 fold enrichment (6-mer frequency, TF over GST control)"
same,binding signal,[12],"1.14 fold enrichment (6-mer frequency, TF over GST control)"
same,binding signal,[13],"1.2 fold enrichment (6-mer frequency, TF over GST control)"
same,binding signal,[14],"1.17 fold enrichment (6-mer frequency, TF over GST control)"
same,binding signal,[15],"1.17 fold enrichment (6-mer frequency, TF over GST control)"
same,binding signal,[16],"1.14 fold enrichment (6-mer frequency, TF over GST control)"
same,binding signal,[17],"1.19 fold enrichment (6-mer frequency, TF over GST control)"
same,binding signal,[18],"1.29 fold enrichment (6-mer frequency, TF over GST control)"
same,binding signal,[19],"1.16 fold enrichment (6-mer frequency, TF over GST control)"

# Source: paper PMC7862700, “An all-to-all approach to the identification of sequence-specific readers for epigenetic DNA modifications on cytosine”
